Screening results deposited in PubChem BioAssay by National Center for Advancing Translational Sciences (NCATS).
The entries come from a sample that favours hits as a whole.
ALOX12 inh = blocks human arachidonate 12S-lipoxygenase; P18054; purified 12hLO, xylenol orange hydroperoxide absorbance; Potency, µM (highest dose often 108 µM), most hits filed as inhibitors; 1.1% of 580,000 active; AID 1671190
Target sequence (P18054 whole entry, looked up): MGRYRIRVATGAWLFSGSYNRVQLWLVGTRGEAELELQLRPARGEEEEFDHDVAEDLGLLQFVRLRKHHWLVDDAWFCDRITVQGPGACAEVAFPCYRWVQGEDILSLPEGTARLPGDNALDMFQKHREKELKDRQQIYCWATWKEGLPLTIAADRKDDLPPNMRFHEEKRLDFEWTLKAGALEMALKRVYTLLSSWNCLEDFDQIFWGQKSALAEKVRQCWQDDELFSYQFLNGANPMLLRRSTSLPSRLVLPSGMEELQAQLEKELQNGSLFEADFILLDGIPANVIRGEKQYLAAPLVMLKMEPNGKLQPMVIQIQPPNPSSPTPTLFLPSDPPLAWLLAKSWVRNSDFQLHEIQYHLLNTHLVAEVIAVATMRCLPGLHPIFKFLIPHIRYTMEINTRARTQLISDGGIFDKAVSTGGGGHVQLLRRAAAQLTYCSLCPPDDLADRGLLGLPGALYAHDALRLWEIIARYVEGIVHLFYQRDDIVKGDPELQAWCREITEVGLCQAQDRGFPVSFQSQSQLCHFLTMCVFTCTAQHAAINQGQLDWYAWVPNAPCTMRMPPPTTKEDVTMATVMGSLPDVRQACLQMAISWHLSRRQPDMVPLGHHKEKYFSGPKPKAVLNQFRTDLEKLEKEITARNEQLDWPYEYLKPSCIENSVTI
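Hydroperoxide product was detected by ferrous iron/xylenol orange as the 573 to 405 nm absorbance ratio. Arachidonic acid at 40 uM (final) was turned over for 30 min at room temperature by 150 nM human 12hLO, pH 7.0 Hepes buffer, after 15 min compound preincubation.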
HT1080 IDH1KD tx = HT-1080 IDH1 knockdown cell toxicity (counter line); HT-1080 IDH1 knockdown viability, ATP luminescence, 48 h; Potency, µM (titrated, usually from 46.1 µM), usual class: cytotoxic; 2% of 360,000 active; AID 686971
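CellTiter-Glo luminescence after 48 h compound exposure at 37 degrees C of IDH1-knockdown HT-1080 cells in 5% FBS RPMI. %Activity scaled between DMSO wells and cell-free media wells, with curves fitted and assigned curve classes.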
DT40 TDP1 CPT = growth inhibition of DT40 Tdp1-/-;hTDP1 cells with camptothecin (screen for TDP1 inhibitors). Potency, µM (top dose mostly 46.2 µM), actives largely listed as inhibitors. 12% of 420,000 active. chicken DT40 Tdp1-/-;hTDP1 cells + 20 nM CPT, ATP luminescence, 48 h; further: nearly all actives have a fitted effect of over 55% in size
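Cell growth measured by CellTiter-Glo luminescence after a minimum 48 h, 37 C compound exposure with 20 nM CPT in Tdp1-knockout DT40 cells stably expressing hTDP1, seeded 400/well; qHTS titration format.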
HT1080-NT tox = kills 2HG-producing HT-1080-NT fibrosarcoma cells | HT-1080-NT fibrosarcoma viability, CellTiter-Glo ATP luminescence, 48 h | Potency, µM (titrated, usually from 46.1 µM), hits mostly cytotoxic | 1.6% of 360,000 active | AID 686970;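 further: NT is the 2HG producing partner of a matched IDH1 knockdown line; nearly all actives have a fitted effect of over 55% in size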
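HT-1080-NT; 750 cells/well; 5% FBS RPMI; 48 h compound, 37 degrees C; CellTiter-Glo luminescence; curve fitting and curve-class assignment.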
IL-1B inflam inh = blocks inflammasome-driven IL-1 beta release. THP-1 LPS/ATP IL-1B secretion, AlphaLISA, 16 h; hits give low values. activity change, % at 57.5 µM. 4.7% of 360,000 active. AID 743279; in the data active means activity change below about -50%; inconclusive means mostly about -30% to -49%
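Secreted IL-1B measured by AlphaLISA bead assay after 16 h compound exposure of THP-1 cells; compounds (final up to 57.5 uM) added 1 h before LPS (250 ng/mL) and ATP (1.25 mM) stimulation; lower signal means less secretion.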
DT40 TDP1 no CPT = qHTS for Inhibitors of human tyrosyl-DNA phosphodiesterase 1 (TDP1): qHTS in cells in absence of CPT; DT40 Tdp1-/- hTDP1 cells, no CPT, ATP luminescence, 48 h; Potency, µM (titrated, usually from 46.2 µM), usual class: inhibitors; 15% of 420,000 active; further: nearly all actives have a fitted effect of over 55% in size
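Compound effects on proliferation are scored in DT40 Tdp1-/-;hTDP1 cells in the absence of CPT. ATP levels (CellTiter-Glo luminescence) are recorded after a ≥48 hr, 37 °C incubation.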
Large screens that a line does not name were inactive. Unless noted, the call rests on the fitted dose curve; in most records, active means well fitted curve in the direction sought with a large enough effect; inconclusive means small, poorly fitted or top-dose-only effect, or another doubt; inactive means no such curve, though single readings can be large; an effect the other way counts as inactive or inconclusive.

COc1ccc(Cn2c(=O)[nH]c3cc(C(=O)N4CCN(c5ccccc5)CC4)ccc3c2=O)cc1	DT40 TDP1 no CPT inconclusive
COc1ccc(NC(=O)Cn2c(=O)n(Cc3ccccc3Cl)c(=O)c3cc(OC)c(OC)cc32)cc1OC	DT40 TDP1 CPT 3.3µM (no result: HT1080 IDH1KD tx, HT1080-NT tox, IL-1B inflam inh)
O=C1CCC(C(=O)OCC(=O)N2N=C3/C(=C/c4ccccc4)CCCC3C2c2ccccc2)N1 (configuration not stated)	DT40 TDP1 CPT inconclusive, DT40 TDP1 no CPT 23µM
COc1cc2c(=O)n(CCc3ccccc3)c(=O)n(CC(=O)Nc3ccccc3)c2cc1OC	ALOX12 inh inconclusive (no result: HT1080 IDH1KD tx, HT1080-NT tox, IL-1B inflam inh)
COc1ccc(-c2nc3c4ccccc4ccn3c2Cc2ccc(C)cc2)cc1OC	HT1080 IDH1KD tx inconclusive, DT40 TDP1 CPT inconclusive, HT1080-NT tox inconclusive, DT40 TDP1 no CPT 21µM
N#CCC(=O)Nc1ccc(C(=O)OCC(=O)c2ccc3c(c2)OCO3)cc1	HT1080 IDH1KD tx inconclusive, IL-1B inflam inh inconclusive
OC1O[C@H](c2ccc3c(c2)OCO3)[C@H]2CO[C@H](c3ccc4c(c3)OCO4)[C@@H]12 (some centres not stated)	DT40 TDP1 CPT inconclusive, DT40 TDP1 no CPT 21µM
NC(N)=N/N=C/c1ccc(Cl)c(Cl)c1	ALOX12 inh inconclusive, HT1080 IDH1KD tx inconclusive, DT40 TDP1 CPT 13µM, HT1080-NT tox inconclusive, IL-1B inflam inh -97.4, DT40 TDP1 no CPT 16.4µM
CCC1CN(c2ccc(-c3nc(-c4ccc(OC)cc4)no3)cn2)CCN1C (configuration not stated)	none (no result: HT1080 IDH1KD tx, DT40 TDP1 CPT, HT1080-NT tox, IL-1B inflam inh, DT40 TDP1 no CPT)
CN1C(=O)c2ccccc2Sc2ccc(NC(=O)N3CCN(c4cccc(Cl)c4)CC3)cc21	DT40 TDP1 CPT 7.31µM, DT40 TDP1 no CPT 5.17µM (no result: HT1080 IDH1KD tx, HT1080-NT tox, IL-1B inflam inh)
COC(=O)c1ccc(F)c(NC(=O)c2ccccc2OC(F)F)c1	none (no result: HT1080 IDH1KD tx, DT40 TDP1 CPT, HT1080-NT tox, IL-1B inflam inh, DT40 TDP1 no CPT)
CC(=O)c1ccc(NC(=O)CSc2cn(CC(=O)N3CCCCC3)c3ccccc23)cc1	DT40 TDP1 CPT inconclusive, DT40 TDP1 no CPT 20.6µM (no result: HT1080 IDH1KD tx, HT1080-NT tox, IL-1B inflam inh)
N#CCC(=O)Nc1ccc(C(=O)OCC(=O)c2ccc3c(c2)OCCO3)cc1	DT40 TDP1 CPT inconclusive, DT40 TDP1 no CPT 18.4µM
CCOC(=O)C1(CCOc2ccccc2)CCN(Cc2cccn2-c2cccnc2)CC1	DT40 TDP1 CPT inconclusive, IL-1B inflam inh inconclusive, DT40 TDP1 no CPT inconclusive
CC(Cl)C(=O)Nc1ccccc1C(N)=O (configuration not stated)	none (no result: HT1080 IDH1KD tx, DT40 TDP1 CPT, HT1080-NT tox, IL-1B inflam inh, DT40 TDP1 no CPT)
CN(C)c1ccc(C=Nc2ccc(Br)cc2)cc1	none (no result: HT1080 IDH1KD tx, DT40 TDP1 CPT, HT1080-NT tox, IL-1B inflam inh, DT40 TDP1 no CPT)
Cc1cc(CNC(=O)[C@@H]2CCC[C@@H](NC(=O)CC(C)C)CN(C)C(=O)C2)no1	none (no result: HT1080 IDH1KD tx, DT40 TDP1 CPT, HT1080-NT tox, IL-1B inflam inh, DT40 TDP1 no CPT)
Cc1cnc(C2CCOCC2)n1CC1CCN(C(=O)CC2CCCC2)CC1	none (no result: HT1080 IDH1KD tx, DT40 TDP1 CPT, HT1080-NT tox, IL-1B inflam inh, DT40 TDP1 no CPT)
CC(C)(C)c1ccc(OCCCC(=O)Nc2nnc(C3CC3)s2)cc1	DT40 TDP1 CPT inconclusive, DT40 TDP1 no CPT 10µM
C/C(=N/NC(N)=S)C1=CC(C)(C)CCC1	ALOX12 inh 6.3µM (no result: HT1080 IDH1KD tx, DT40 TDP1 CPT, HT1080-NT tox, IL-1B inflam inh, DT40 TDP1 no CPT)
CNc1nc2c(c(C(=O)N3CCCC3)n1)CN(C(=O)Cn1nccc1C)CC2	none (no result: HT1080 IDH1KD tx, DT40 TDP1 CPT, HT1080-NT tox, IL-1B inflam inh, DT40 TDP1 no CPT)
O=C(COC(=O)c1ccc(O)cc1O)Nc1ccc2ccccc2c1	DT40 TDP1 CPT 14.6µM, DT40 TDP1 no CPT 13µM
COc1ccc(C(=O)OCC(=O)Nc2ccccc2)cc1[N+](=O)[O-]	none
Cc1cc(C)c2c(-n3cccc3)c(C(=O)NCC(C)c3ccccc3)sc2n1 (configuration not stated)	DT40 TDP1 CPT 21µM, DT40 TDP1 no CPT 21µM (no result: HT1080 IDH1KD tx, HT1080-NT tox, IL-1B inflam inh)
COC1(NS(=O)(=O)c2ccc(Br)cc2)C(C)=CC(=O)C=C1C	DT40 TDP1 CPT 13µM, DT40 TDP1 no CPT inconclusive
O=C(CSc1nc2ccccc2c2nc(=O)c(-c3ccccc3)nn12)NCc1ccc(F)cc1	none (no result: HT1080 IDH1KD tx, DT40 TDP1 CPT, HT1080-NT tox, IL-1B inflam inh, DT40 TDP1 no CPT)
